# Test results: PubChem BioAssay AID686978 (National Center for Advancing Translational Sciences (NCATS), 2013)
# Values joined by “and” are separate entries in the source; they are usually repeats but may differ in a detail not shown here. Equal entries are not always repeated. About 64,000 (15%) of roughly 420,000 compounds were called active. Not shown: some 27% with an inconclusive outcome. The call rests on the fitted dose curve; in most records, active means well fitted inhibition curve with a large enough effect; inconclusive means small, poorly fitted or top-dose-only effect; inactive means flat fitted curve, though single readings scatter. Only a sample is shown. A call without a number means that no potency is given here. More than one record can exist for a structure, and the calls need not agree.
# Experiment: qHTS for Inhibitors of human tyrosyl-DNA phosphodiesterase 1 (TDP1): qHTS in cells in absence of CPT; further: nearly all actives have a fitted effect of over 55% in size
# Conditions: DT40 Tdp1-/- hTDP1 cells, no CPT, ATP luminescence, 48 h; activity change, negative = growth inhibition: at 46.2 µM (top of the series)
# Outline: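 Seeded 400 DT40-hTDP1 cells/well (vehicle DMSO, no 20 nM CPT); pinned compounds; ≥48 hr at 37 °C; CellTiter-Glo luminescence as viability measure.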
# Potency means the concentration at half of the fitted maximal effect.
row,Structure (SMILES),Potency
1,Cc1cc(C)n(C(=O)c2ccc(C)c(S(=O)(=O)N3CCOCC3)c2)n1,inactive
2,CCn1cc(CNC(=O)c2cc([N+](=O)[O-])c(C)c([N+](=O)[O-])c2)cn1,inactive
3,O=C(CCN1CCN(C/C=C/c2ccccc2)CC1)Nc1cccc(F)c1,inactive
4,CNC(=O)C(NC(=O)c1ccccc1)=C(C)C,inactive
5,C/C(Cc1ccccc1)=N\NC(=O)CNC(=O)c1cccc(Br)c1,inactive
6,O=C(COC(=O)CCc1ccc(S(=O)(=O)N2CCOCC2)cc1)Nc1cccc(Cl)c1,inactive
7,CCOc1ccc(CCNC(=O)c2ccc3c(c2)sc2nc(-c4ccc(F)cc4)cn23)cc1OCC,5.8 µM (active)
8,CC(=O)O[C@]1(C(C)=O)CC[C@H]2[C@@H]3C=C(C)C4=CC(=O)CC[C@]4(C)[C@H]3CC[C@@]21C,inactive and 23.1 µM (active)
9,O=C1CCC(=O)N1CCC(=O)N(C(=O)NC1CCCCC1)C1CCCCC1,inactive
10,O=C1CSC(c2cccc(F)c2)N1c1ccccc1F (stereo unspecified),inactive
11,Cc1ccc(NC(=O)c2sccc2C)cc1[N+](=O)[O-],inactive
12,O=C(NCCSc1ccccc1)c1ccco1,inactive
13,COc1ccc(-c2cc(NC=O)c3ncc(-c4cccc(C(=O)N(C)C)c4)n3c2)c(OC)c1,16.4 µM (active)
14,CCC1S/C(=N/N=C/c2ccco2)NC1=O (stereo unspecified),inactive
15,O=C(c1ccc2c(c1)N(Cc1ccc(F)cc1)C(=O)c1ccccc1S2(=O)=O)N1CCN(c2ccccn2)CC1,18.4 µM (active)
16,Cc1cc(OCCCN2CCN(Cc3ccccc3)CC2)ccc1[N+](=O)[O-],11.6 µM (active)
17,Cc1nn2c(=O)cc(COC(=O)CNC(=O)c3ccc(F)cc3)nc2s1,inactive
18,CCCSc1nc2c(c(=O)n(C)c(=O)n2C)n1Cc1ccc(C)cc1,16.4 µM (active)
19,COc1ccc(OC)c(-c2csc(NC(=O)COC(=O)C3CC3)n2)c1,inactive

row,Structure (SMILES),Potency
1,Cc1cc(NC(=O)CSc2nnc(Nc3ccccc3F)s2)no1,inactive
2,COC(=O)CCc1sc(Nc2ccc(Br)cc2)nc1-c1ccc(OC)cc1,13 µM (active)
3,CC(=O)c1cnc(SCC(=O)O)nc1C,inactive
4,CN(C)Cc1c(C(=O)N/N=C/c2ccccc2OCc2ccc(F)cc2)nnn1-c1nonc1N,inactive
5,Cc1ccc(C)c(N2C(=O)CS/C2=N\NC(=O)c2ccccc2Cl)c1,inactive
6,COc1ccc2oc(C(=O)OCC(=O)N(CC(C)C)c3c(N)n(Cc4ccccc4)c(=O)[nH]c3=O)c(C)c2c1,16.4 µM (active)
7,CC(=O)c1cccc(NC(=O)CN2C(=O)c3cccnc3Oc3ccc(Cl)cc32)c1,13 µM (active)
8,O=C(CCNC(=O)c1ccc(Br)cc1)Nc1cccc(S(=O)(=O)N2CCCCC2)c1,18.4 µM (active)
9,Cc1ccc(CCNC(=O)CN2C(=O)CSc3ccc(S(=O)(=O)N4CCOCC4)cc32)cc1,20.6 µM (active)
10,CS(=O)c1ccc(/C=C2\C=Cc3ccccc32)cc1 (stereo unspecified),20 µM (active)
11,c1ccc2cc3[nH]c(CN4CCCCC4)nc3cc2c1,inactive
12,CC(=O)c1c(N2CCOCC2)nc(=S)n(-c2cc(C)ccc2C)c1C,inactive
13,CC(=O)N(OCc1ccc(OC(C)C)c(Cl)c1)C(C)=O,inactive
14,COc1ccc(F)cc1S(=O)(=O)NCC(c1ccc2c(c1)OCO2)N1CCN(C)CC1 (stereo unspecified),inactive
15,Cn1c(=O)n(C)c2cc(S(=O)(=O)Nc3ccc(F)cc3)ccc21,20.6 µM (active)
16,Cc1ccc(NC(=O)CS(=O)CC(=O)N(c2ccccc2)C(C)C(=O)NC2CCCC2)cc1 (stereo unspecified),inactive
17,Cc1cc(S(=O)(=O)NC2CCCC2)ccc1-n1cnnn1,inactive
18,CCOC(=O)C1(S(=O)(=O)c2ccc(Cl)cc2)CCN(Cc2ccccc2)CC1,inactive
19,COC(=O)[C@@H]1CC2=CC(=O)CC[C@]2(C)[C@@]23O[C@@H]2C[C@@]2(C)[C@@H](CC[C@@]24CCC(=O)O4)[C@H]13,inactive

row,Structure (SMILES),Potency
1,CN(C(=O)CN1C(=O)S/C(=C\c2ccccc2F)C1=O)C1CCS(=O)(=O)C1 (stereo unspecified),inactive
2,CC(=O)NCC(=O)N(C)C(C(=O)Nc1ccc2c(c1)OCCO2)c1ccccc1 (stereo unspecified),inactive
3,FC(F)(F)c1ccnc(Oc2ccc(C3=NCCS3)cc2)c1,inactive
4,CC1CCCCN1C(=S)NCc1ccccc1 (stereo unspecified),inactive
5,O=C(NC(=S)Nc1ccc(S(=O)(=O)Nc2ncccn2)cc1)c1cccc(Br)c1,inactive
6,Cn1c(=O)n(C)c2cc(C(=O)Nc3ccc(Br)cc3)ccc21,inactive
7,CCOC(=O)c1c(-c2ccccc2)oc2cc(Br)c(O)cc12,inactive
8,O=c1cnnc(Nc2ccccc2F)[nH]1,inactive
9,CC1=C2C(=O)OC(c3ccoc3)C2(C)CCC1 (stereo unspecified),inactive
10,COc1ccc(CNS(=O)(=O)c2cc3c4c(c2)CCN4C(=O)CC3)cc1,inactive
11,COCCCN(C(=O)Cn1ncc2c(=O)oc3ccc(C)cc3c21)C(C)c1ccncc1 (stereo unspecified),inactive
12,N#Cc1cccc(CN2CCC(=O)N(CCO)CC2)c1,inactive
13,CC(C)C[C@H]1CN([C@@H](CC(C)C)CN2CCC[C@@H]2CN2C(=O)C(=O)NC[C@@H]2Cc2ccccc2)C(=O)C(=O)N1CCc1ccccc1,16.4 µM (active)
14,COC(=O)C1=C(C)OC(N)=C(C#N)C1c1cc(OC)ccc1OC (stereo unspecified),inactive
15,COC(=O)c1ccc(CSc2nncn2N)cc1,inactive
16,CC(C)n1c(C(O)c2ccccc2)nc2ccccc21 (stereo unspecified),inactive
17,CC1Cc2ccccc2N1S(=O)(=O)c1cccc(C(=O)OCC(=O)N2CCOCC2)c1 (stereo unspecified),inactive
18,O=C(NC1CCC(O)CC1)c1ccccc1OCc1ccc(F)cc1 (stereo unspecified),inactive
